# High-throughput results (PubChem)
# CYP2C9 act: CYP2C9 (human) activation. P11712. 96,000 tested, 1.4% active. AID 1024. recombinant CYP2C9, luciferin-H conversion, luminescence; hits give high values; factor 1 = untreated enzyme, 0 = blocked. activation factor at 5 µM;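 active means activation factor of 2 or more for CYP2C9 at a 5 µM dose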;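 further: 0 = sulfaphenazole-blocked wells and 1 = vehicle-only wells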
# CYP2C19 inhib: inhibitors of human CYP2C19; 96,000 tested, 21% active; CYP2C19 Supersomes, luciferin-H EGE luminescence, 30 min; inhibition, % at 5 µM; P33261;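 active means CYP2C19 inhibition above a set limit at 5 µM in the primary screen, cut at about 50% in these data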;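 further: plate controls were negative control wells for no effect and 2.5 mM tranylcypromine positive control for full effect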
# Mac1 fbg inh: inhibitors of human CD11b/CD18 binding to fibrinogen; 93,000 tested, 0.54% active; K562 CD11b/CD18 adhesion to fibrinogen, ATPlite luminescence; Mn2+ added to activate the integrin; inhibition, % at 10 µM; P05107+P11215;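 active means primary inhibition of 50% or more at 10 µM, then 40% or more on retest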
# Target sequence (P05107 whole entry, looked up, other chains not shown): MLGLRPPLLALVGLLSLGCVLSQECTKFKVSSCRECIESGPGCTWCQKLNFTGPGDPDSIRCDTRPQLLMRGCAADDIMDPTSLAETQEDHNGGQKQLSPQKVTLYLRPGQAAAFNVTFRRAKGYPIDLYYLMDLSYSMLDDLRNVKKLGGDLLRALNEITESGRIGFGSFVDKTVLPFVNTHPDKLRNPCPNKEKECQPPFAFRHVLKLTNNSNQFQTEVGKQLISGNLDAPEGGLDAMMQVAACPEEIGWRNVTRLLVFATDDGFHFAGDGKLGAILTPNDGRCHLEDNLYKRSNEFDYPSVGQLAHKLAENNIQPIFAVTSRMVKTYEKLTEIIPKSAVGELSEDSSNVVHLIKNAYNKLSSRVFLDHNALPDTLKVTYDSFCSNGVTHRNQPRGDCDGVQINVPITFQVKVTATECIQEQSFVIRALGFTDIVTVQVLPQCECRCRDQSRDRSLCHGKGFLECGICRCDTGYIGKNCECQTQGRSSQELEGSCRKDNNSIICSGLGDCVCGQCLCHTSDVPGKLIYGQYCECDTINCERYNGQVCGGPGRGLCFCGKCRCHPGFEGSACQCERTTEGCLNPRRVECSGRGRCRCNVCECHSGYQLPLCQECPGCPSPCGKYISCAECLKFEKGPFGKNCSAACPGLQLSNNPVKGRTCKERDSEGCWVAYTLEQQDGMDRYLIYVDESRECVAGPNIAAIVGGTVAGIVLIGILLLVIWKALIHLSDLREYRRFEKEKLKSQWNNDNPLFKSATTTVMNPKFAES
# CYP2C19 act: increases human CYP2C19 enzyme activity; 96,000 tested, under 10 active; recombinant CYP2C19, luciferin-H EGE luminescence; hits give high values; 0 = fully inhibited enzyme, 1 = untreated enzyme; P33261; activation factor at 5 µM;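 active means activation factor of at least 2 at 5 µM in the primary screen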;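 further: 0 = wells with 2.5 mM tranylcypromine and 1 = vehicle-only wells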
# CD11b adhes enh: enhancers of human CD11b/CD18 binding to fibrinogen | 93,000 tested, 0.07% active | activation, % at 10 µM | P05107+P11215 | K562 CD11b/CD18 adhesion to fibrinogen, ATPlite luminescence;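 active means 10 µM primary screen giving 50% or more activity, confirmed by 40% or more on retest at that dose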
# CYP2C9 inhib: inhibitors of human CYP2C9 | inhibition, % at 5 µM | 96,000 tested, 20% active | CYP2C9 Supersomes, luciferin-H conversion, luminescence | AID 777 | P11712;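 active means blocking of liver enzyme CYP2C9 beyond about 50% at 5 µM, limit read from the data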
# An asterisk follows results filed as active; nt = no result shown. Sampled rows, rich in hits. Any-hit rate of the full collection: about 28%.
SMILES,CYP2C9 act,CYP2C19 inhib,Mac1 fbg inh,CYP2C19 act,CD11b adhes enh,CYP2C9 inhib
CC(C)N(Cc1nc(-c2ccccc2)no1)C(=O)c1ccc(Br)o1,0.4,73*,14,0.3,2,64*
Cc1cc(C)n2nc(C(=O)Nc3cccnc3)nc2n1,1.1,-5,10,1.1,1,-8
Nc1nc(Nc2ccc(Cl)cc2Cl)nc(C(F)(F)F)n1,0.8,16,1,0.8,0,18
Cc1cccc(C)c1NC(=O)COC(=O)c1nonc1N,1.1,26,-35,0.7,-4,-12
c1ccc(C(Cc2nc(-c3cccnc3)no2)c2ccccc2)cc1,0.5,97*,12,0,-5,53*
COc1ccc(OC)c(S(=O)(=O)N2CCN(c3ccccn3)CC2)c1,0.2,83*,nt,0.2,nt,77*
Cc1ccc2c(c1)c1c(n2CC(O)Cn2c(C)nc3ccccc32)CCCC1 (centres undefined),0.2,14,15,0.9,24,77*
Cc1ccc(C(=O)N(Cc2ccc3c(c2)OCO3)Cc2nc3ccccc3c(=O)[nH]2)cc1,0.6,45,-3,0.5,2,39
Nc1nc(SCC(=O)N2CCCc3ccccc32)[nH]c(=O)c1-c1ccccc1,0.5,46,-4,0.5,0,51*
Cn1c(Cc2csc(N)n2)nnc1SCC(=O)NCc1ccccc1,1,8,10,0.9,-1,2
CCc1nnc(NC(=O)CSc2ccc(-c3nc4ccccc4[nH]3)cn2)s1,0.5,23,-2,0.8,4,51*
CS(=O)(=O)N(CC(=O)N1CCN(Cc2ccccc2)CC1)C1CCCCC1,1.2,-14,1,1.1,-4,-19
O=C(NCc1ccccn1)Nc1ccc2c(c1)OCO2,0.9,35,1,0.6,0,14
CC1CCCCN1C(=O)c1ccc(C(=O)N2CCCCC2C)cc1 (centres undefined),0.9,3,-4,1,-1,8
Cn1cc(Br)c(C(=O)NC2CCCCC2)n1,1.3,26,-5,0.7,-2,-28
COc1ccc(NC(C)=O)cc1NC(C)C(=O)Nc1ccc(F)c(F)c1F (centres undefined),0.5,70*,-29,0.3,-4,47
CSc1ncc(Cl)c(C(=O)Nc2ccccc2Cl)n1,nt,nt,-11,nt,-1,nt
O=C(Nc1ccc2c(c1)oc1ccccc12)c1cccnc1,0.9,20,6,0.8,0,10
COc1cc(OC)cc(C(=O)N2CCN(Cc3cccc(F)c3)CC2)c1,1.3,98*,-14,0,-6,-32
O=C(COC(=O)[C@H](Cc1ccccc1)N1C(=O)c2ccccc2C1=O)Nc1ccc2c(c1)OCO2,0,81*,-13,0.2,-4,99*
COc1ccc(C2CC(C(F)(F)F)n3nc(CO)c(Cl)c3N2)cc1OC (centres undefined),0,77*,8,0.2,-5,98*
CCOc1ccccc1NC(=O)CSc1nnnn1-c1ccccc1,0.8,40,5,0.6,-2,21
COc1ccc(OC)c(NC(=O)Nc2ccc(Cl)cc2)c1,0.9,29,-1,0.7,2,12
Cc1ccc2c(CN3CCC(C)CC3)cc(=O)oc2c1,0.3,100*,-9,0,-4,67*
CCn1c(NN)nc2sc3c(c2c1=O)CCC3,0.2,75*,-29,0.3,1,79*
SMILES,CYP2C9 act,CYP2C19 inhib,Mac1 fbg inh,CYP2C19 act,CD11b adhes enh,CYP2C9 inhib
Cn1c(=O)c2c(ncn2CC(=O)OCc2ccccc2)n(C)c1=O,0.4,2,6,1,0,63*
CN(C(=O)COc1cc(=O)n(C)c2ccccc12)c1ccc(Cl)cc1,0.8,39,-10,0.6,1,22
O=C(NC1CCCCC1)NC1CCN(S(=O)(=O)c2ccc3c(c2)OCCO3)CC1,1.1,-7,-16,1.1,-3,-15
COc1ccc(NC(=O)c2cc(-c3cc(C)ccc3O)n[nH]2)cc1Cl,1.3,-12,7,1.1,1,-27
S=c1[nH]nc(COc2ccccc2)n1C1CCCCC1,0.7,60*,-17,0.4,15,34
CCOC(=O)C(CSCc1ccccc1)NC(=O)OC(C)(C)C (centres undefined),0.8,37,-4,0.6,-4,22
CC(C)CC(=O)c1c[nH]c(C(=O)NCC2CCCO2)c1 (centres undefined),1.2,-12,0,1.1,-1,-17
Cc1ccc(/C(C#N)=C\c2cn(C)c3ccccc23)cc1,0.1,80*,7,0.2,1,92*
COc1ccc(-c2cc(-c3nnc(COC(=O)C4CC4)o3)c3ccccc3n2)cc1OC,nt,nt,0,nt,18,nt
CCOC(=O)N1CCN(C(=O)c2ccc3nc(SCc4ccc(F)cc4)n(C)c3c2)CC1,0.3,49,nt,0.5,nt,65*
CCOC(=O)c1cnc2nc(COc3ccccc3)[nH]n2c1=O,0.7,6,-22,0.9,0,26
CCCCNc1oc(-c2ccc(OC)cc2)nc1S(=O)(=O)c1ccccc1,0.8,54*,-7,0.5,1,18
c1ccc(CCc2nn3c(Cn4cnc5ccccc54)nnc3s2)cc1,0.9,18,-18,0.8,2,6
CCc1ccc(Cn2nnc(C(=O)Nc3ccc(OC)cc3OC)c2N)cc1,3.4*,-8,-2,1.1,-4,-238
CCCn1c(/C=C/c2ccccc2)nc2ccccc21,1.4,51*,nt,0.5,nt,-41
CCCNC(=O)c1ccccc1NC(=O)c1ccc(CSc2ccccc2)cc1,0.2,74*,-41,0.3,2,79*
COCCn1c(SCC(=O)NNC(=O)c2ccccc2)nc2ccccc2c1=O,nt,nt,0,nt,-1,nt
COc1ccc(CNC(=O)COC(=O)CCC2CCCCC2)cc1,nt,nt,5,nt,-1,nt
CCOC(=O)c1c(C)oc2c1c(C(c1cccnc1)N1CCCCC1)c(O)c1ccccc12 (centres undefined),0.7,5,53,0.9,-3,31
Cc1ccccc1NC(=S)NC(NC(=O)COc1ccccc1)C(Cl)(Cl)Cl (centres undefined),0.3,61*,13,0.4,19,72*
O=C(CC1Sc2ccccc2NC1=O)OC(C(=O)NCCc1ccccc1)c1cccnc1 (centres undefined),0.7,55*,nt,0.4,nt,30
O=C(CCn1c(=O)[nH]c2ccsc2c1=O)Nc1ccc(F)c(F)c1,0.4,38,nt,0.6,nt,55*
COC(=O)c1ccccc1NC(=O)c1cc2ncc(Br)cn2n1,1.5,-9,12,1.1,23,-46
C(#CCN1CCOCC1)COCCCOC(c1ccccc1)c1ccccc1,0.3,59*,-4,0.4,-3,70*
